# The full ranking holds about 1,100 compounds; the median of “Wnt reporter firefly/Renilla luciferase ratio relative to plate median” is about 1.1, and the highest 2% start at about 1.6. The sample as a whole holds a higher share of the highest values than the screen did.
# Tested on: HEK293T (UBE3A T485A transfected, BAR Wnt reporter)
# Assay: Wnt reporter firefly/Renilla luciferase ratio relative to plate median (fold (linear ratio)); higher = more Wnt/beta-catenin reporter activation
# Settings: 24 h
# Procedure, shortened: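 Each value averages four biological replicates in HEK293T cells grown at 4500 cells/well in DMEM with 10% FBS at 37°C and 5% CO2. The cells were transfected with a BAR firefly luciferase Wnt reporter, TK-Renilla and an expression plasmid, then four hours later robotically treated with the chemicals at 0.01–100 uM for 24 h. Dual-Glo luciferase signals were median-centred per plate, with the firefly/Renilla ratio reported as Wnt activity and raw Renilla as cell health.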
Structure (SMILES),Wnt reporter firefly/Renilla luciferase ratio (concentration: 0.1 uM),Wnt reporter firefly/Renilla luciferase ratio (concentration: 1 uM),Wnt reporter firefly/Renilla luciferase ratio (concentration: 10 uM),Wnt reporter firefly/Renilla luciferase ratio (concentration: 100 uM),Wnt reporter firefly/Renilla luciferase ratio (concentration: 0.01 uM)
CNC(=S)[S-].O.O.O.[Na+] [Metam-sodium hydrate],0.921,0.977,1.06,1.1,0.905
Nc1ccc([N+](=O)[O-])cc1 [4-Nitroaniline],1.19,0.817,0.602,0.574,–
Nc1cc(Cl)cc(C(=O)O)c1Cl [Chloramben],1.14,1.12,1.34,1.49,–
CCOP(=O)(OCC)Oc1nc(Cl)c(Cl)cc1Cl [Chlorpyrifos oxon],0.876,1.02,0.861,0.591,0.967
C=CCc1ccc2c(c1)OCO2 [Safrole],1.26,1.37,0.895,1.23,–
Cn1sc(Cl)cc1=O [5-Chloro-2-methyl-3(2H)-isothiazolone],1.28,1.07,1.07,0.458,–
Clc1ccc(C(Cl)(Cl)Cl)cc1 [4-Chlorobenzotrichloride],1.23,0.884,1.42,2.38,–
Cn1cc(-c2ccccc2)c(=O)c(-c2cccc(C(F)(F)F)c2)c1 [Fluridone],1.28,0.917,0.825,0.175,–
CC(COc1ccc(Oc2ccccc2)cc1)Oc1ccccn1 (configuration not stated) [Pyriproxyfen],0.977,1.04,1.03,0.55,1.12
"C[C@]12CCC(=O)C=C1CC[C@@H]1[C@@H]2CC[C@]2(C)C(=O)CC[C@@H]12 [4-Androstene-3,17-dione]",1.04,1.01,1.12,0.219,–
CCOC(=O)C(Cl)Cc1cc(-n2nc(C)n(C(F)F)c2=O)c(F)cc1Cl (configuration not stated) [Carfentrazone-ethyl],0.973,0.982,0.945,1.28,1.07
Cc1ccccc1O [o-Cresol],1.01,0.966,1.1,1.15,–
CCOP(=S)(Oc1ccc([N+](=O)[O-])cc1)c1ccccc1 (configuration not stated),1.05,1.07,0.965,0.846,–
CC(C)(OOC(C)(C)c1ccccc1)c1ccccc1 [Dicumyl peroxide],1.15,0.998,0.968,1.39,–
CCCOC/C(=N\c1ccc(Cl)cc1C(F)(F)F)n1ccnc1 [Triflumizole],1.65,1.53,1.91,1.72,1.29
Cc1cc(N=Nc2ccccc2C)ccc1N [2-Amino-5-azotoluene],1.18,0.968,1.06,0.582,–
[Cl-].[Cl-].[Hg+2] [Mercuric chloride],1.21,1.07,1.69,–,–
c1ccc(N=Nc2ccccc2)cc1 [Azobenzene],1.35,1.05,1.38,1.1,–
O=[N+]([O-])c1ccc(Oc2ccc(Cl)cc2Cl)cc1 [Nitrofen],1.04,0.882,1.01,1.28,–
O=[N+]([O-])C(Br)(CO)CO [Bronopol],1.17,1.15,1.07,–,–
ClC1=C(Cl)[C@]2(Cl)[C@H]3[C@H]([C@@H]4C=C[C@H]3C4)[C@@]1(Cl)C2(Cl)Cl [Aldrin],1.2,0.895,1.15,1.43,–

Structure (SMILES),Wnt reporter firefly/Renilla luciferase ratio (concentration: 0.1 uM),Wnt reporter firefly/Renilla luciferase ratio (concentration: 1 uM),Wnt reporter firefly/Renilla luciferase ratio (concentration: 10 uM),Wnt reporter firefly/Renilla luciferase ratio (concentration: 100 uM),Wnt reporter firefly/Renilla luciferase ratio (concentration: 0.01 uM)
CCOCCOC(C)=O [2-Ethoxyethyl acetate],1.05,0.896,1.18,1.3,–
CCCCOC(=O)c1ccccc1C(=O)OCCCC [Dibutyl phthalate],0.942,0.947,1.05,0.275,0.897
C=C(C)C(=O)[O][Sn]([CH2]CCC)([CH2]CCC)[CH2]CCC [Tributyltin methacrylate],0.639,0.638,0.679,–,–
CCc1cccc(C)c1N(C(=O)CCl)C(C)COC (configuration not stated) [Metolachlor],1.6,0.921,0.833,0.28,0.768
CC1(C)C(C=C(Cl)Cl)C1C(=O)OC(C#N)c1cccc(Oc2ccccc2)c1 (configuration not stated) [Cypermethrin],1.14,1.06,0.991,0.601,1.02
CN1COCN(Cc2cnc(Cl)s2)C1=N[N+](=O)[O-] [Thiamethoxam],1.19,1.01,0.971,1.2,1.14
c1ccc2c(c1)Nc1ccccc1S2 [Phenothiazine],1.08,1.01,0.726,0.188,–
CNC(=O)ON=C(C)SC [Methomyl],1.08,1.03,0.996,1.19,0.847
CNC(=O)Oc1cccc2ccccc12 [Carbaryl],1.18,1.07,0.714,0.629,0.987
"CN(C)c1ccccc1 [N,N-Dimethylaniline]",1.11,1.11,0.912,1.02,–
CCCCC(C#N)(Cn1cncn1)c1ccc(Cl)cc1 (configuration not stated) [Myclobutanil],1,0.933,1.09,0.269,0.908
O=C(O)c1c(Cl)ccc2cc(Cl)cnc12 [Quinclorac],1.3,1.14,1.14,1.58,1.38
"Clc1cccc(Cl)c1Cl [1,2,3-Trichlorobenzene]",1.09,1.1,1.05,1.01,–
"ClCC(Cl)CCl [1,2,3-Trichloropropane]",1.21,1.09,1.12,1.41,–
CCOC1Oc2ccc(OS(C)(=O)=O)cc2C1(C)C (configuration not stated) [Ethofumesate],0.973,1.03,1.14,1.86,1.05
COP(=S)(OC)Oc1ccc([N+](=O)[O-])c(C)c1 [Fenitrothion],2.01,1.26,1.43,0.976,1.53
CCCCN(CCCC)N=O [N-Nitrosodibutylamine],0.968,0.902,1.04,1.27,–
COc1ccc(C(c2ccc(OC)cc2)C(Cl)(Cl)Cl)cc1 [Methoxychlor],1.13,1.12,1.25,1.04,0.858
NC(=O)[O-].[NH4+] [Ammonium carbamate],0.817,0.94,0.934,1.31,–
CCOP(=S)(OCC)SCSCC [Phorate],1.03,0.934,1.08,1.3,–
CC(C)N1C(=O)N(c2ccccc2)CSC1=NC(C)(C)C [Buprofezin],1.69,1.16,1.12,0.27,1.25
